Among the test systems are T-47D breast; BT-549 breast; MDA-MB-435 melanoma; SW-620 colon; MCF7 breast; HCT-116 colon; HCC-2998 colon; KM12 colon.
Assay in all cases: NCI-60 one-dose screen, 48 h (100 = growth as untreated, 0 = no growth, -100 = all killed)
Holding throughout (settings): 10 µM unless noted

This is part of a sample that, as a whole, favours compounds with a hit. Of some 83,000 tested, about 20% had one in any assay.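 Growth was measured after 48 h exposure to one concentration of compound in 96-well plates. Values under 10 count as active.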 Unmarked numbers belong to inactive results. Active and inactive are the calls of the source.

As for `Cc1ccc2nc3c(cc2c1)CSc1nnc(-c2ccc[nH]c2=S)n1N3`, the growth in the test on T-47D breast is 90.8%; in the test on BT-549 breast, 97.4%; with MDA-MB-435 melanoma, 88.2%; with SW-620 colon it was 102%; in the test with MCF7 breast, 94.4%; with HCT-116 colon, 92.5%. Moreover, the growth in the test with HCC-2998 colon was 107%; in the test with KM12 colon, 99.7%.
Turning to `O=S(=O)(c1ccc(N/N=C\c2ccccc2)cc1)c1ccc(N/N=C/c2ccccc2)cc1`, the growth was 56% in the test with T-47D breast; 105% in the test on BT-549 breast; 68.8% in the test on MDA-MB-435 melanoma; 74% with SW-620 colon; 62.9% in the test with MCF7 breast; 52.6% in the test with HCT-116 colon. Besides, the growth in the test on HCC-2998 colon is 66.4%; in the test on KM12 colon it was 66.9%.
On to `O=C(c1ccccc1)N1N=C(c2ccc(-n3ccc(C(F)(F)F)n3)cc2)CC1c1ccc[nH]1` (stereo not given), for which the growth with T-47D breast was 73.5%; in the test on BT-549 breast, 116%; with MDA-MB-435 melanoma, 96%; in the test on SW-620 colon, 98.9%; with MCF7 breast, 91.5%; with HCT-116 colon, 93.7%. Besides, the growth was 115% in the test on HCC-2998 colon and 79.7% in the test on KM12 colon.
In the case of `COc1cc(/C=C2\C(=O)N(Cc3ccc(Cl)cc3)c3ccccc32)cc(OC)c1OC`, the growth in the test with T-47D breast is 32.1%; in the test with BT-549 breast it was 9.56% (active); with MDA-MB-435 melanoma, 28.2%; in the test with SW-620 colon it was -29.7% (active); with MCF7 breast, 8.81% (active); with HCT-116 colon, -23.4% (active). Also, the growth with HCC-2998 colon is -28.5% (active); in the test with KM12 colon it was 15.5%.
Take `COc1cc(C2CC(c3cccc(Nc4ccncc4)c3)=NN2c2ccccc2)cc(OC)c1OC` (stereo not given): the growth with T-47D breast is 82.3%; in the test on BT-549 breast, 59.4%; with MDA-MB-435 melanoma, -72.9% (active); in the test on SW-620 colon, -25.9% (active); in the test with MCF7 breast it was 13.7%; in the test on HCT-116 colon, 32%. Moreover, the growth in the test with HCC-2998 colon was 20.2%; in the test on KM12 colon it was 7.46% (active).
In the case of `COc1ccc(-c2ncc(-c3ccccc3)[nH]2)cc1OC`, the growth in the test on T-47D breast was 102%; with BT-549 breast, 240%; with MDA-MB-435 melanoma, 104%; in the test with SW-620 colon, 108%; in the test with MCF7 breast, 83.6%; with HCT-116 colon it was 117%. Moreover, the figures for the growth with HCC-2998 colon and in the test on KM12 colon were 120% and 105%, respectively.
For `Cc1c2c(cc[n+]1Cc1ccccc1)c1ccc(OCC3CCCCC3)cc1n2CC1CCCCC1`, the growth in the test with T-47D breast is -74.1% (active); in the test on BT-549 breast it was -91% (active); with MDA-MB-435 melanoma, -84.9% (active); in the test with SW-620 colon, -96.6% (active); in the test on MCF7 breast, -92.3% (active); with HCT-116 colon, -98.3% (active). For the same compound, the growth was -93.2% (active) in the test with HCC-2998 colon and -99.9% (active) with KM12 colon.
Consider `CCCCCCCCCCCCCCCC(=O)OC[C@@]1(O)C[C@@]23CC[C@@H]4C(C)(C)CCC[C@@]4(C)[C@@H]2CC[C@H]1C3`, for which the growth with T-47D breast was 83.5%; with BT-549 breast, 86.7%; with MDA-MB-435 melanoma it was 107%; in the test on SW-620 colon, 108%; with MCF7 breast, 60.5%; in the test with HCT-116 colon it was -79.1% (active). Also, the growth in the test with HCC-2998 colon is 118%; in the test with KM12 colon, 111%.
As to `CC(=O)Nc1ccc(S(=O)(=O)NC2CCCCC2)cc1`, the growth is 90.9% in the test on T-47D breast; 96.4% with BT-549 breast; 105% in the test with MDA-MB-435 melanoma; 97.7% in the test with SW-620 colon; 96.9% in the test with MCF7 breast; 103% in the test on HCT-116 colon. The figures for the growth in the test with HCC-2998 colon and in the test with KM12 colon were 102% and 104%, respectively.
Take `COc1ccc(Cn2nc(-c3cc(OC)c(OC)c(OC)c3)c3c2CCc2cnoc2-3)cc1OC`: the growth in the test on T-47D breast was 65.8%; in the test on BT-549 breast it was 61.1%; in the test on MDA-MB-435 melanoma, -7.19% (active); with SW-620 colon it was 48%; in the test with MCF7 breast, 29.8%; in the test with HCT-116 colon, 46.6%. Moreover, the growth with HCC-2998 colon is 70.5%; in the test with KM12 colon, 54%.
For `COc1cc(C2CC(c3cccc(Nc4ccncc4)c3)=NN2c2cc(Cl)cc(Cl)c2)cc(OC)c1OC` (stereo not given), the growth in the test on T-47D breast is 26.7%; with BT-549 breast, 104%; with MDA-MB-435 melanoma, -85% (active); in the test with SW-620 colon, -62.6% (active); in the test on MCF7 breast, -50.7% (active); with HCT-116 colon it was 87.3%. Moreover, the growth with HCC-2998 colon was -60.4% (active); in the test on KM12 colon it was -75.7% (active).
Turning to `CCCCCCCCCCCCC1CCC/C=C\CCC(=O)O1` (stereo not given), the growth in the test on T-47D breast is 90%; with BT-549 breast it was 112%; in the test with MDA-MB-435 melanoma, 104%; in the test on SW-620 colon, 103%; in the test on MCF7 breast it was 95.6%; with HCT-116 colon, 91.1%. Further, the results for the growth with HCC-2998 colon and in the test on KM12 colon were 104% and 110%, respectively.
On to `COc1cccc2c1C(=O)c1c(O)c3c(c(O)c1C2=O)C[C@@](O)(C(=O)CO)C[C@@H]3O[C@H]1C[C@H](N)[C@@H](O)[C@H](C)O1`, for which the growth is 4.43% (active) in the test with T-47D breast; -39% (active) in the test on BT-549 breast; -77.6% (active) in the test with MDA-MB-435 melanoma; 0.619% (active) in the test with SW-620 colon; 4.48% (active) with MCF7 breast; 5.25% (active) in the test on HCT-116 colon. Further, the results for the growth in the test with HCC-2998 colon and in the test with KM12 colon were -22.8% (active) and 1.25% (active), respectively.
As to `NS(=O)(=O)c1cccc(NC(=O)C(=O)C2C(=O)Nc3ccccc32)c1` (stereo not given), the growth in the test with T-47D breast is 112%; in the test with BT-549 breast, 109%; with MDA-MB-435 melanoma, 96.8%; with SW-620 colon it was 94.5%; in the test with MCF7 breast, 109%; in the test on HCT-116 colon, 93.3%. The growth in the test with HCC-2998 colon was 104%; in the test on KM12 colon, 103%.
For the compound `FC(F)(F)c1cccc(Oc2ccc(Nc3ncnc4ccc(OCCCN5CCOCC5)cc34)cc2Cl)c1`, the growth in the test on T-47D breast is 32.7%; in the test on BT-549 breast it was 78.9%; in the test with MDA-MB-435 melanoma it was 43.2%; in the test with SW-620 colon, 31.7%; with MCF7 breast, 28.7%; with HCT-116 colon it was 28%. Further, the growth in the test on HCC-2998 colon is 29.3%; in the test on KM12 colon, 17.1%.

For the origin of these results see PubChem BioAssay (NCI).
